Legend:
Conditions in all cases: concentration: 1 μM, replicates: in singlicate; n = 1
MTOR = tested on: MTOR
MUSK = tested on: MUSK
MYLK2 = tested on: MYLK2
MYLK4 = tested on: MYLK4
MYLK = tested on: MYLK
MYO3A = tested on: MYO3A
MYO3B = tested on: MYO3B
NDR1 = tested on: T1, NDR1
T1 construct: gene STK38

NDR2 = tested on: NDR2
NEK10 = tested on: NEK10
NEK11 = tested on: NEK11
NEK1 = tested on: NEK1
NEK2 = tested on: NEK2
NEK3 = tested on: NEK3
NEK4 = tested on: NEK4
NEK5 = tested on: NEK5
NEK6 = tested on: NEK6
NEK7 = tested on: NEK7
NEK9 = tested on: NEK9
NIK = tested on: T2, NIK
T2 construct: gene MAP3K14
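Note: KINOMEscan kinase panel screen.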

Row | Structure (SMILES) | %Inh (MTOR) | %Inh (MUSK) | %Inh (MYLK2) | %Inh (MYLK4) | %Inh (MYLK) | %Inh (MYO3A) | %Inh (MYO3B) | %Inh (NDR1) | %Inh (NDR2) | %Inh (NEK10) | %Inh (NEK11) | %Inh (NEK1) | %Inh (NEK2) | %Inh (NEK3) | %Inh (NEK4) | %Inh (NEK5) | %Inh (NEK6) | %Inh (NEK7) | %Inh (NEK9) | %Inh (NIK)
1 | Cc1ccc(NC(=O)c2ccc(Cl)c(Cl)c2)cc1-c1ccc(C(=O)Nc2ccncc2)cc1 [GSK1398460] | 0% | 6% | 0% | 5% | 27% | 0% | 0% | 14% | 0% | 0% | 0% | 16% | 2% | 16% | 0% | 0% | 0% | 0% | 7% | 0%
2 | Cc1cc(-c2ccnc(Nc3cccc(C#N)c3)n2)cc(C)c1O [GSK1440913] | 7% | 25% | 76% | 100% | 13% | 0% | 0% | 10% | 12% | 20% | 1% | 0% | 0% | 43% | 1% | 83% | 0% | 0% | 13% | 62%
3 | CC(=O)Nc1cn2nc(Oc3cccc(NC(=O)c4cccc(C(F)(F)F)c4)c3)ccc2n1 | 11% | 21% | 0% | 3% | 44% | 5% | 9% | 8% | 0% | 0% | 0% | 0% | 0% | 8% | 0% | 8% | 3% | 0% | 0% | 0%
4 | CN(c1ccc(NC(=O)N2CCN(CCCN3CCOCC3)CC2)cc1)c1ccnc(Nc2ccc(CS(C)(=O)=O)cc2)n1.Cl [GW830899] | 0% | 12% | 9% | 1% | 0% | 0% | 0% | 3% | 0% | 0% | 0% | 0% | 14% | 9% | 0% | 3% | 14% | 0% | 0% | 0%
5 | CN(c1ccc2c(c1)nc(NCc1ccccc1)n2C)c1ccnc(Nc2ccc(CS(C)(=O)=O)cc2)n1.Cl [GW811603] | 10% | 36% | 26% | 0% | 8% | 5% | 19% | 8% | 0% | 17% | 0% | 0% | 0% | 20% | 0% | 0% | 60% | 8% | 55% | 33%
6 | Cc1ccc(Nc2ccnc(Nc3ccc(C)c(F)c3)n2)cc1O.Cl [GW582868] | 15% | 12% | 0% | 29% | 9% | 2% | 0% | 0% | 0% | 0% | 3% | 0% | 1% | 10% | 7% | 4% | 0% | 0% | 0% | 10%
7 | COc1cccc(CC(=O)N2CCc3cc(-c4cn(C)c5ncnc(N)c45)ccc32)c1 [GSK2608899] | 8% | 27% | 64% | 7% | 20% | 38% | 18% | 22% | 0% | 7% | 49% | 21% | 74% | 4% | 44% | 24% | 18% | 11% | 25% | 0%
8 | CN1CCN(Cc2ccc(NC(=O)Nc3ccc(N(C)c4ccnc(Nc5ccc(CS(C)(=O)=O)cc5)n4)cc3)cc2)CC1.Cl [GW827654] | 0% | 98.8% | 61% | 18% | 45% | 99.1% | 0% | 0% | 0% | 28% | 19% | 45% | 0% | 16% | 24% | 98.3% | 3% | 30% | 49% | 0%
9 | CCOc1nccc(-c2c(-c3ccc(F)cc3)ncn2C2CCNCC2)n1 [SB-249175] | 0% | 0% | 0% | 19% | 31% | 90% | 0% | 6% | 12% | 27% | 50% | 9% | 0% | 13% | 0% | 31% | 4% | 10% | 7% | 5%
10 | COC(=O)Nc1nc2cc(Oc3ccc(NC(=O)Nc4cccc(SC)c4)cc3)ccc2[nH]1.Cl [GW697999] | 28% | 98.9% | 2% | 0% | 11% | 25% | 0% | 11% | 0% | 7% | 22% | 0% | 0% | 4% | 4% | 11% | 0% | 0% | 3% | 0%
11 | Cl.Cl.NCC(NC(=O)c1cc(-c2cccnc2)c(-c2ccnc3[nH]ccc23)s1)c1ccccc1 (stereo not drawn) [GSK1323434] | 10% | 18% | 15% | 98.2% | 23% | 39% | 0% | 67% | 13% | 79% | 15% | 13% | 1% | 18% | 24% | 13% | 4% | 0% | 11% | 35%
12 | Cc1cccc(Nc2nc(N[C@H]3CCCC[C@H]3N)ncc2C(N)=O)c1.Cl [GSK986310] | 0% | 27% | 7% | 93.8% | 29% | 8% | 0% | 27% | 0% | 71% | 0% | 2% | 15% | 19% | 24% | 13% | 10% | 8% | 25% | 23%
13 | Cl.N#CCc1ccc(Nc2nccc(Nc3ccc(Oc4ccccc4)cc3)n2)cc1 [GW639905] | 24% | 14% | 1% | 9% | 0% | 0% | 3% | 0% | 0% | 8% | 0% | 0% | 5% | 0% | 16% | 24% | 0% | 0% | 0% | 0%
14 | CN(C)CCOc1ccc(-c2cc(-c3ccc(Cl)c(O)c3)c(-c3ccncc3)[nH]2)cc1.Cl.Cl [SB-684387] | 19% | 0% | 28% | 9% | 18% | 39% | 13% | 35% | 42% | 0% | 38% | 9% | 14% | 2% | 0% | 22% | 0% | 0% | 17% | 0%
15 | CN(C)c1ncnc2nc[nH]c12 [SKF-31736] | 54% | 14% | 0% | 30% | 0% | 0% | 0% | 35% | 24% | 21% | 0% | 0% | 0% | 41% | 0% | 12% | 0% | 0% | 0% | 51%
16 | Cc1ccccc1CC(=O)N1CCc2cc(-c3cn(C)c4ncnc(N)c34)ccc21 [GSK2603346] | 30% | 5% | 85% | 0% | 9% | 100% | 0% | 0% | 0% | 0% | 58% | 89% | 97% | 0% | 29% | 34% | 0% | 0% | 0% | 21%
17 | Cc1ccc(NC(=O)c2ccnc(N3CCCCC3)c2)cc1-c1ccc(C(=O)NCC2CC2)cc1 [GW775610] | 9% | 0% | 15% | 0% | 0% | 0% | 3% | 0% | 5% | 0% | 0% | 0% | 0% | 4% | 0% | 0% | 0% | 8% | 20% | 15%
18 | Cn1cc(-c2ccc3c(c2)CCN3C(=O)Cc2cc(F)cc(C(F)(F)F)c2)c2c(N)ncnc21 [GSK2635225] | 35% | 28% | 27% | 1% | 12% | 42% | 0% | 25% | 13% | 6% | 8% | 9% | 18% | 0% | 13% | 0% | 6% | 0% | 25% | 15%

From paper PMC5540273 (PLoS ONE, 2017)
